For eight molecules, growth results are on record in PubChem BioAssay (NCI).

Test systems include SK-MEL-2 melanoma; EKVX NSCLC; SN12C renal; UO-31 renal; TK-10 renal; ACHN renal; CAKI-1 renal; A498 renal; CCRF-CEM leukemia; MOLT-4 leukemia; RPMI-8226 leukemia; OVCAR-8 ovarian; OVCAR-5 ovarian; OVCAR-4 ovarian; SK-OV-3 ovarian; IGROV1 ovarian; OVCAR-3 ovarian; HS 578T breast; NCI/ADR-RES ovarian.
Common to all, as to assay: NCI-60 one-dose screen, 48 h (100 = growth as untreated, 0 = no growth, -100 = all killed)
What all share (conditions): 10 µM unless noted

The panel holds about 83,000 compounds, 20% with a hit somewhere; the sample as a whole holds those more often.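 Percent growth is the endpoint: 0 to 100 indicates growth inhibition (40 means 60% inhibition), 0 means no net growth, and negative values indicate cell death.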 A number with no mark means an inactive call. Active and inactive are the calls of the source. Rule for the calls: active = growth percent below 10; inactive = the rest.

Turning to `O=S(=O)(NCCCNc1cc(-c2c(-c3cccc(O)c3)nc3sccn23)ccn1)c1cccc(Cl)c1`, the growth in the test with SK-MEL-2 melanoma is 63.7%; with EKVX NSCLC, 58.6%; with SN12C renal, 27%; with UO-31 renal, 31.5%; with TK-10 renal, 94.4%; in the test on ACHN renal it was 41.6%. The growth in the test with CAKI-1 renal was 43%; with A498 renal it was 80.4%; in the test with CCRF-CEM leukemia it was 22.8%; in the test on MOLT-4 leukemia, 15.2%; in the test with RPMI-8226 leukemia, 5.17% (active); in the test with OVCAR-8 ovarian, 17.1%. In addition, the growth in the test with OVCAR-5 ovarian was 107%; in the test with OVCAR-4 ovarian it was 35.2%; in the test on SK-OV-3 ovarian it was 49.1%; in the test with IGROV1 ovarian, 40.5%; with OVCAR-3 ovarian, 32.7%; in the test with HS 578T breast it was 32.5%. Also, in the test on NCI/ADR-RES ovarian, the growth was 76.7%.

Consider `C[C@H]1[C@H]2[C@H]3CC[C@@H]4[C@@]5(C)C/C(=C/c6ccco6)C(=O)C(C)(C)[C@@H]5CC[C@@]4(C)[C@]3(C)CC[C@]23CO[C@]1(C)[C@@H](C(=O)/C=C\c1ccco1)C3`, for which the growth was 65.6% with SK-MEL-2 melanoma; 107% in the test with EKVX NSCLC; 90.4% in the test with SN12C renal; 71.5% with UO-31 renal; 103% in the test with TK-10 renal; 68.4% in the test on ACHN renal. For the same molecule, the growth with CAKI-1 renal was 69%; in the test on A498 renal, 123%; with CCRF-CEM leukemia it was 100%; with MOLT-4 leukemia it was 100%; in the test on RPMI-8226 leukemia it was 78%; in the test on OVCAR-8 ovarian, 98.8%. Moreover, the growth with OVCAR-5 ovarian was 113%; in the test with OVCAR-4 ovarian, 90.7%; in the test with SK-OV-3 ovarian, 108%; in the test with IGROV1 ovarian, 101%; in the test on OVCAR-3 ovarian, 103%; with HS 578T breast, 94%. Besides, the growth in the test on NCI/ADR-RES ovarian was 108%.

Regarding `N=C1CCC(=N)c2c1c(O)c1ccccc1c2O`, the growth is 117% in the test on SK-MEL-2 melanoma; 82.1% in the test on EKVX NSCLC; 105% in the test on SN12C renal; 101% in the test on UO-31 renal; 127% in the test on TK-10 renal; 87% in the test on ACHN renal. Moreover, the growth is 56% with CAKI-1 renal; 100% with A498 renal; 98.4% with CCRF-CEM leukemia; 81.1% in the test with MOLT-4 leukemia; 80.2% with RPMI-8226 leukemia; 109% with OVCAR-8 ovarian. Besides, the growth in the test with OVCAR-5 ovarian is 124%; in the test on OVCAR-4 ovarian, 95.2%; with SK-OV-3 ovarian, 84.7%; in the test on IGROV1 ovarian, 80.1%; in the test with OVCAR-3 ovarian, 73.1%; with HS 578T breast, 82.8%. Further, in the test on NCI/ADR-RES ovarian, the growth was 119%.

Turning to `CSc1n(Cc2ccc3ccccc3c2)c(C)c[n+]1Cc1ccc2ccccc2c1`, the growth with SK-MEL-2 melanoma is -25.7% (active); in the test with EKVX NSCLC it was 24.9%; with SN12C renal, -2.22% (active); with UO-31 renal, 72.4%; in the test with TK-10 renal, -9.72% (active); with ACHN renal, 48%. For the same molecule, the growth with CAKI-1 renal was -22.8% (active); with A498 renal, -32.3% (active); in the test with CCRF-CEM leukemia, 1.28% (active); in the test on MOLT-4 leukemia, 2.39% (active); with RPMI-8226 leukemia it was -38.3% (active); in the test on OVCAR-8 ovarian, -3.48% (active). Moreover, the growth in the test on OVCAR-5 ovarian is 6.94% (active); with OVCAR-4 ovarian it was -7.94% (active); with SK-OV-3 ovarian, 5.34% (active); with IGROV1 ovarian, -55.6% (active); with OVCAR-3 ovarian, -41.9% (active); in the test with HS 578T breast, -23.3% (active). In the test with NCI/ADR-RES ovarian, the growth was 78.4%.

`CN(C)CCC=C1c2ccccc2C(C)(C)c2ccccc21`: the growth was 74.4% in the test on SK-MEL-2 melanoma; 110% in the test with EKVX NSCLC; 71.2% in the test on SN12C renal; 58.1% with UO-31 renal; 98.3% with TK-10 renal; 90.5% in the test with ACHN renal. The growth is 91.2% in the test with CAKI-1 renal; 91% in the test on A498 renal; 49.6% in the test with CCRF-CEM leukemia; 72.9% in the test on MOLT-4 leukemia; 0.547% (active) in the test with RPMI-8226 leukemia; 88.9% in the test on OVCAR-8 ovarian. Also, the growth in the test with OVCAR-5 ovarian was 59.4%; in the test on OVCAR-4 ovarian, 76.5%; in the test on SK-OV-3 ovarian it was 99.7%; in the test on IGROV1 ovarian, 61.3%; in the test on OVCAR-3 ovarian, 80.1%; with HS 578T breast it was 50.8%. For the same molecule, the growth in the test with NCI/ADR-RES ovarian was 77.6%.

As to `CC1=C([Se]CC(OC(=O)CC[Se]c2ccccc2)C(=O)NCCCCCC(=O)OCc2ccccc2)C(=O)c2ccccc2C1=O` (configuration not stated), the growth in the test on SK-MEL-2 melanoma is 47.8%; in the test with EKVX NSCLC, 27.1%; in the test with SN12C renal, 13.4%; with UO-31 renal it was 15.4%; in the test with TK-10 renal, 40.9%; with ACHN renal, 23.8%. Also, the growth with CAKI-1 renal was 32.2%; with A498 renal it was 71.9%; with CCRF-CEM leukemia, 9.75% (active); with MOLT-4 leukemia, 17.1%; in the test with RPMI-8226 leukemia, 49.1%; in the test with OVCAR-8 ovarian, 10.6%. Further, the growth is 39.7% in the test with OVCAR-5 ovarian; 42.5% in the test with OVCAR-4 ovarian; 39.4% in the test with SK-OV-3 ovarian; 15.9% in the test on IGROV1 ovarian; -3.7% (active) in the test with OVCAR-3 ovarian; -13.4% (active) in the test with HS 578T breast. For the same molecule, in the test with NCI/ADR-RES ovarian, the growth is 11.9%.

Take `c1ccc2cc3nc4cc5ccccc5cc4nc3cc2c1`: the growth in the test with SK-MEL-2 melanoma is 104%; in the test on EKVX NSCLC, 100%; with SN12C renal, 88.6%; in the test on UO-31 renal, 89%; in the test with TK-10 renal, 108%; in the test on ACHN renal, 97.4%. Besides, the growth with CAKI-1 renal is 113%; in the test on A498 renal it was 107%; in the test on CCRF-CEM leukemia, -24.9% (active); with MOLT-4 leukemia, 109%; in the test with RPMI-8226 leukemia, 58.6%; in the test on OVCAR-8 ovarian, 84.8%. Further, the growth is 91.6% in the test with OVCAR-5 ovarian; 104% with OVCAR-4 ovarian; 97.3% in the test on SK-OV-3 ovarian; 86.7% in the test with IGROV1 ovarian; 96.7% with OVCAR-3 ovarian; 102% in the test on HS 578T breast. Also, the growth with NCI/ADR-RES ovarian was 73.4%.

Consider `C#Cc1cccc(NC(=O)c2ccc(NC(=O)CCl)cc2)c1`, for which the growth is 31.3% [8.25 µM] with SK-MEL-2 melanoma; 104% [8.25 µM] in the test on EKVX NSCLC; -78.4% [8.25 µM] (active) in the test on SN12C renal; -99.2% [8.25 µM] (active) in the test on UO-31 renal; -63.2% [8.25 µM] (active) in the test on TK-10 renal; -98.2% [8.25 µM] (active) in the test on ACHN renal. The growth is 9.54% [8.25 µM] (active) with CAKI-1 renal; 65% [8.25 µM] with A498 renal; 12.1% [8.25 µM] in the test on CCRF-CEM leukemia; 14% [8.25 µM] with MOLT-4 leukemia; 2.29% [8.25 µM] (active) in the test with RPMI-8226 leukemia; -13.8% [8.25 µM] (active) in the test on OVCAR-8 ovarian. Besides, the growth was 40% [8.25 µM] in the test on OVCAR-5 ovarian; 17.1% [8.25 µM] in the test with OVCAR-4 ovarian; 77.3% [8.25 µM] in the test on SK-OV-3 ovarian; -55.5% [8.25 µM] (active) with IGROV1 ovarian; -85.8% [8.25 µM] (active) in the test with OVCAR-3 ovarian; 38.2% [8.25 µM] in the test on HS 578T breast. In addition, in the test on NCI/ADR-RES ovarian, the growth is 11.1% [8.25 µM].
